# Assay outcomes deposited in PubChem BioAssay by National Center for Advancing Translational Sciences (NCATS).
# TGFb SMAD3 inh = TGF-b pathway inhibition | HepG2 CAGA-GFP TGF-b/SMAD3 reporter, GFP fluorescence, 18 h; TGF-beta stimulated, 500 pg/mL final | Potency, µM (series often up to 46.1 µM), without a hit: top-dose activity, negative = inhibition, actives largely listed as inhibitors | 410,000 tested, 1.2% active; further: potency means the concentration at half of the fitted maximal effect; on the % scale 0 is the no-effect control and ±100 the full control effect; nearly all actives have a fitted effect of over 65% in size
#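 Inhibition of TGF-beta-driven CAGA-GFP reporter expression in HEPG2 cells is measured by cellular GFP fluorescence after 18 h stimulation with 500 pg/mL recombinant TGF-beta in 1% FBS medium at 37 degrees C.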
# IL1B secr inh = inhibitors of inflammasome signaling (IL-1 beta secretion) | AID 743279 | THP-1 LPS/ATP IL-1B secretion, AlphaLISA, 16 h; hits give low values | activity change, % at 57.5 µM | 360,000 tested, 4.7% active; in the data active means activity change below about -50%; inconclusive means mostly about -30% to -49%; further: on the % scale 0 is the no-effect control and ±100 the full control effect
#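 Secreted IL-1B measured by AlphaLISA bead assay after 16 h compound exposure of THP-1 cells; compounds (final up to 57.5 uM) added 1 h before LPS (250 ng/mL) and ATP (1.25 mM) stimulation; lower signal means less secretion.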
# S-ASM inh = human S-ASM enzyme inhibition; P17405; placental ASM, HMU-PC fluorogenic substrate, 60 min; Potency, µM (highest dose often 57.5 µM), inactives show top-dose activity change, negative = inhibition, actives largely listed as inhibitors; 340,000 tested, 0.006% active; further: potency means the concentration at half of the fitted maximal effect
# Target sequence (P17405 47-631 limits assumed): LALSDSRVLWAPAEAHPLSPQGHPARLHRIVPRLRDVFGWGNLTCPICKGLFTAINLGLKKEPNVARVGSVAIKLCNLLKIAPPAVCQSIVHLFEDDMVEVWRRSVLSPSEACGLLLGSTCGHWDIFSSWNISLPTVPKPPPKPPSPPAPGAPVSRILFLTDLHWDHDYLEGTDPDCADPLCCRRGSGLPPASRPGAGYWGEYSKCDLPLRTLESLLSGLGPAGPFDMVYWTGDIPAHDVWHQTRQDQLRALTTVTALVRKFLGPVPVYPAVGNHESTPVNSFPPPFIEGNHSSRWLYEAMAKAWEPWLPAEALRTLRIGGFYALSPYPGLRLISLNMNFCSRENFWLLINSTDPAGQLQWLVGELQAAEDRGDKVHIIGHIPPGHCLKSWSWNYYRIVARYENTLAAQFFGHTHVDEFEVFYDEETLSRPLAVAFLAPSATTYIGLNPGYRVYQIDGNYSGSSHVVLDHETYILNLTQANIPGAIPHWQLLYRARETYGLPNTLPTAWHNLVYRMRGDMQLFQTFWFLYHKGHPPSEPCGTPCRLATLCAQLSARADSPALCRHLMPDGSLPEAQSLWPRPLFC
#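 Steps: dispense placental human ASM, pin compound, wait 10 min at room temperature, add HMU-PC0 substrate at 9 uM final, incubate 60 min at 37 °C, add stop solution raising pH to 10, read fluorescence.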
# HepG2 tox = counter-screen for TGF-b inhibitors: cytotoxicity in HepG2 cells. Potency, µM (series often up to 46.1 µM), inactives show top-dose activity change, negative = cytotoxicity, most hits filed as cytotoxic. AID 588856. 410,000 tested, 0.76% active. HepG2 CAGA-GFP viability, ATP luminescence, 18 h; further: potency means the concentration at half of the fitted maximal effect
#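 CellTiter-Glo luminescence gave cytotoxicity after 18 hours at 37 degrees C. The cells were HepG2 CAGA-GFP in 1% FBS DMEM, stimulated with 500 pg/mL TGF-beta after compound addition. %Activity was normalised to no-cell wells (complete cell-killing) and DMSO (no toxicity), and curves were fitted and classified.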
# TDP1 cell noCPT = qHTS for Inhibitors of human tyrosyl-DNA phosphodiesterase 1 (TDP1): qHTS in cells in absence of CPT | DT40 Tdp1-/- hTDP1 cells, no CPT, ATP luminescence, 48 h | Potency, µM (highest dose often 46.2 µM), inactives show at the highest dose activity change, negative = growth inhibition, actives largely listed as inhibitors | 420,000 tested, 15% active; further: potency means the concentration at half of the fitted maximal effect; on the % scale 0 is the no-effect control and ±100 the full control effect; nearly all actives have a fitted effect of over 55% in size
#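 Growth kinetics read by CellTiter-Glo luminescence after ≥48 hr at 37 °C. Cells: DT40 Tdp1-/- stably carrying human TDP1, 400 per well, compound exposure in the absence of CPT (DMSO vehicle).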
# DT40 TDP1 CPT = growth inhibition of DT40 Tdp1-/-;hTDP1 cells with camptothecin (screen for TDP1 inhibitors). 420,000 tested, 12% active. Potency, µM (highest dose often 46.2 µM), for the others: at the top dose activity change, negative = growth inhibition, most hits filed as inhibitors. chicken DT40 Tdp1-/-;hTDP1 cells + 20 nM CPT, ATP luminescence, 48 h; further: potency means the concentration at half of the fitted maximal effect; on the % scale 0 is the no-effect control and ±100 the full control effect; nearly all actives have a fitted effect of over 55% in size
#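 Chicken DT40 Tdp1-/- cells complemented with human TDP1, 400 cells/well, exposed to compounds plus 20 nM camptothecin for at least 48 h at 37 C; viability read as ATP content by CellTiter-Glo luminescence.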
# The depositor's hits bear a star; i = inactive; ? = inconclusive; / = no result shown; [ ] = another dose, or the depositor's remark. Sampled rows, rich in hits. Any-hit rate of the full collection: about 19%. Unless noted, the call rests on the fitted dose curve; in most records, active means well fitted curve in the direction sought with a large enough effect; inconclusive means small, poorly fitted or top-dose-only effect, or another doubt; inactive means no such curve, though single readings can be large; an effect the other way counts as inactive or inconclusive.
SMILES,TGFb SMAD3 inh,IL1B secr inh,S-ASM inh,HepG2 tox,TDP1 cell noCPT,DT40 TDP1 CPT
COc1cc(NC(=O)c2cc(-c3cccc(OC)c3)n[nH]2)cc(OC)c1,25%,/,/,-25%,21µM*,15µM*
Nc1ccc2cc3ccc(N)cc3nc2c1,/,/,/,/,2.7µM*,5.3µM*
O=C(NCCCN1CCOCC1)c1ccc(S(=O)(=O)Nc2cccc(C(F)(F)F)c2)cc1,0%,20,0%,13%,?,-23%
CCOC(=O)C1CCN(c2ncnc3c2[nH]c2cccc(OC)c23)CC1,2%,?,10%,-4%,26µM*,?
O=C(Cc1ccc([N+](=O)[O-])cc1)NCc1cccnc1,14%,9,3%,14%,-6%,0%
O=C(NCc1ccccn1)Nc1ccc(F)cc1F,2%,-11,-1%,5%,-1%,-12%
COc1cc(C(=O)Nc2ccc(N3CCOCC3)cc2)ccc1OCc1c(C)noc1C,5%,30,/,-16%,4%,-1%
CCOc1ccc(CNC(=O)Cn2ncc3c(=O)oc4ccc(C)cc4c32)cc1,-1%,/,/,-5%,-23%,-2%
COc1ccc(N(C(=O)COc2ccc(Br)cc2)S(=O)(=O)c2ccc(C)cc2)cc1,5%,/,/,-14%,21µM*,?
CCOc1ccccc1NC(=O)CSc1ccc2nnc(-c3cccnc3)n2n1,15%,0,-2%,-1%,-14%,-9%
O=C1NC2(CCSC2)C(=O)N1CC(=O)N(Cc1ccccc1)C1CCS(=O)(=O)C1 (configuration not stated),6%,8,9%,8%,-14%,0%
CC(OC(=O)/C=C/c1ccco1)C(=O)NC1CCCCC1 (configuration not stated),-3%,9,/,-14%,?,-19%
COc1ccc(-c2ccc(SCC(=O)c3ccccc3)nn2)cc1OC,2%,-8,-3%,-5%,13µM*,?
CCN(CC(=O)Nc1ccccc1OC)C(=O)c1ccc2[nH]c3c(c2c1)CC(C)CC3 (configuration not stated),?,-6,-4%,-27%,?,18µM*
Fc1cc(F)cc(-c2c(-c3ccccc3)ncc3ccc(F)cc23)c1,?,39,-19%,-19%,7.3µM*,13µM*
CCNC(=S)Nc1ccc(Cl)c([N+](=O)[O-])c1,-8%,-89*,0%,-15%,?,-16%
Cn1c(C(O)c2ccc3c(c2)OCO3)nc2ccccc21 (configuration not stated),-22%,13,2%,-7%,?,16µM*
O=C(CN1C(=O)c2cccnc2Oc2ccc(Cl)cc21)NC1CCCCC1,-30%,-4,-1%,-64%,-22%,?
O=C(c1ccc2nc3ccccc3c(=O)n2c1)N1CCN(Cc2ccc3c(c2)OCO3)CC1,18%,?,i,-23%,?,29µM*
COc1ccc(CCNC(=O)CCc2c(C)c3cc4c(C)coc4c(C)c3oc2=O)cc1OC,-27%,/,/,-9%,8.2µM*,21µM*
Cc1cccc(OCC(=O)Nc2ccc(N3CCN(C(=O)c4ccccc4)CC3)cc2)c1C,6%,i,-2%,-8%,?,?
Cc1onc(-c2ccccc2)c1C(=O)NC1CCC(C)CC1 (configuration not stated),-4%,34,7%,0%,?,13µM*
Cc1ccc(C)c(Cn2c3ccccc3c3cnn(CC(=O)NCCc4ccccc4)c(=O)c32)c1,-27%,/,/,-3%,-21%,?
CC(C)(C)N1[C@@H](CC(=O)O)c2cc(C(F)(F)F)ccc2S1(=O)=O,1%,2,6%,6%,-1%,-7%
CN1C(=O)c2cccc3c(S(=O)(=O)Nc4ccccc4F)ccc1c23,0%,-21,-5%,-17%,-24%,-29%
SMILES,TGFb SMAD3 inh,IL1B secr inh,S-ASM inh,HepG2 tox,TDP1 cell noCPT,DT40 TDP1 CPT
O=c1[nH]c(CSc2nnnn2-c2ccc(Cl)cc2)nc2ccccc12,9%,54,-1%,-1%,?,-27%
COc1ccc(C(Nc2cc(C)ccn2)c2ccc3ccc(C)nc3c2O)cc1 (configuration not stated),1%,5,0%,5%,?,?
O=[N+]([O-])c1cncc([N+](=O)[O-])c1Nc1ccccc1Cl,?,-21,-5%,-24%,23µM*,18µM*
Cc1ccc(-c2nc3ccc(C)cn3c2CC2CCCCC2)cc1,/,18,/,/,16µM*,?
O=C(CCCn1c(=O)c2cccn2c2ccccc21)Nc1cc(C(F)(F)F)ccc1Cl,0%,/,/,-36%,?,?
COc1ccc(C(c2nnnn2C2CCCC2)N2CCN(C(=O)c3ccco3)CC2)cc1OC (configuration not stated),13%,43,1%,7%,0%,2%
CCN(CC)S(=O)(=O)c1cccc(NC(=O)/C=C/c2ccc([N+](=O)[O-])cc2)c1,-2%,5,0%,-22%,?,-2%
c1cncc(OC2CCN(Cc3ccc4c(c3)CN(Cc3ccc5c(c3)CCO5)CCO4)CC2)c1,/,/,/,/,18µM*,-9%[9.04 µM]
Cc1ccc(-n2cc(CNCC3CC(=O)N(C4CC4)C3)c(-c3cccc(C)c3)n2)cc1 (configuration not stated),?,-64*,0%,-107%,15µM*,12µM*
c1ccc(-c2onc(-c3ccco3)c2-c2ccc3[nH]ccc3c2)cc1,14µM*,-11,-7%,-40%,?,7.9µM*
CCOCCCn1c(=N)c(C(=O)NCc2ccc3c(c2)OCO3)cc2c(=O)n3cccc(C)c3nc21,-1%,-60*,256%,-26%,?,?
C#CCOCCOCCOCCNc1nc(N2CCN(C(=O)CCCCCCCCCCNC(=O)Cn3cc(C[C@@H](C)O)nn3)CC2)nc(N2CCN(C(=O)CCCCCCCCCCNC(=O)[C@@H](CCSC)n3cc(CCO)nn3)CC2)n1,8%,2,0%,4%,10µM*,?
COc1ccc(NC(=O)c2oc3ccccc3c2NC(=O)COc2ccc(F)cc2)c(OC)c1,3%,/,/,-1%,-16%,?
O=C(C=CC=Cc1ccccc1)c1ccc([N+](=O)[O-])cc1,20%,-26,/,-3%,21µM*,23µM*
